Source: PubChem (National Center for Advancing Translational Sciences (NCATS))
In the library only some 3.7% were active in any assay of this set; here they are far more common.
ELG1 repair inh: inhibitors of ELG1-dependent DNA repair in HEK293T cells; HEK293T ELG1-luciferase reporter, luminescence, 16 h; DNA damage induced by 5-fluorouridine; Potency, µM (doses to about 46.1 µM), inactives show at the top dose activity change, negative = inhibition, most hits filed as inhibitors; hit rate 2.3% among 330,000; AID 504467; note: % is set by controls: 0 for no effect and ±100 for the full control effect; nearly all actives have a fitted effect of over 55% in size
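DMSO vehicle served as the neutral condition. Each well held 2,000 cells given 5-fluorouridine plus compound; after 16 hr at 37 °C/5% CO2, ONE-Glo was added and luciferase measured 30 min later.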
A549 tox-1: counter-screen for Nrf2 inhibitors: cytotoxicity in A549 cells; A549 ARE-Fluc cells, CellTiter-Fluor viability, 18-24 h; Potency, µM (titrated, usually from 46 µM), without a hit: top-dose activity change, negative = cytotoxicity, hits mostly inhibitors; hit rate 0.16% among 390,000; note: % is set by controls: 0 for no effect and ±100 for the full control effect
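Cytotoxicity counterscreen: CellTiter-Fluor fluorescence was measured in A549 ARE_Fluc cells after 18-24 h of compound exposure in a concentration series. The subsequent BugLite luminescent read reports ARE-luciferase activity.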
Nrf2 block: inhibitors of Nrf2 signaling; Potency, µM (highest dose often 46 µM), without a hit: at the top dose activity change, negative = inhibition, usual class: inhibitors; A549 ARE-Fluc reporter, luciferase luminescence, 18-24 h; hit rate 2.1% among 360,000; AID 504444; note: % is set by controls: 0 for no effect and ±100 for the full control effect; nearly all actives have a fitted effect of over 60% in size
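Quantitative HTS in A549 cells stably bearing an antioxidant response element-firefly luciferase construct. Inhibition of Nrf2-driven transcription was scored by luminescence after 18-24 h of compound exposure at 37 °C.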
Nrf2 ARE act: activates Nrf2 signaling; AREc32 ARE-luciferase reporter (MCF7-derived line), luminescence, 24 h; Potency, µM (series often up to 46.1 µM), for the others: at the highest dose activation, usual class: activators; hit rate 0.31% among 410,000; AID 624171; note: % of control where 0% means no effect; nearly all actives have a fitted effect of over 65% in size
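Cells of the AREc32 ARE-luciferase line are plated in OPTI-MEM containing 5% FBS and left overnight at 37 deg C. Compounds are pinned in, incubation continues 24 hr, and firefly luciferase signal is then measured.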
FLuc counter 3: firefly luciferase inhibition, Nrf2 hit validation; shares compounds with Nrf2 block; purified firefly luciferase, luminescence inhibition; Potency, µM (top dose mostly 57.5 µM), inactives show at the top dose activity change, negative = inhibition, most hits filed as inhibitors; hit rate 4% among 1,400; note: % is set by controls: 0 for no effect and ±100 for the full control effect; nearly all actives have a fitted effect of over 65% in size
Target sequence (P08659 whole entry, looked up): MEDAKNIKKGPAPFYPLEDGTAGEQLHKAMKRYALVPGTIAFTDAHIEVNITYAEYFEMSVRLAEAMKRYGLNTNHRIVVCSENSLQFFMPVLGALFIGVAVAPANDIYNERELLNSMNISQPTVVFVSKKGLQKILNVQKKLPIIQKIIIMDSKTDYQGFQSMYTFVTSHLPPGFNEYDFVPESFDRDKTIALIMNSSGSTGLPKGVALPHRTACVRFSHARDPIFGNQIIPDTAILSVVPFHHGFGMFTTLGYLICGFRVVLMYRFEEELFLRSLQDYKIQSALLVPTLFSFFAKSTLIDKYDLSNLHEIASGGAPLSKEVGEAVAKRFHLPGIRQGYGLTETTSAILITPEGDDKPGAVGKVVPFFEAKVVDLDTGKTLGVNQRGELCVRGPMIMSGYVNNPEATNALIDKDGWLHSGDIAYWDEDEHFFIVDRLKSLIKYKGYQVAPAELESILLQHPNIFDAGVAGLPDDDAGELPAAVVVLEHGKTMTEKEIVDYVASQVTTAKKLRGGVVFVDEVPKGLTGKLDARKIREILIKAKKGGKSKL
A549 tox-2: A549 cytotoxicity, Nrf2 inhibitor counterscreen. Potency, µM (highest dose often 46.1 µM), without a hit: at the top dose activity change, negative = cytotoxicity, actives largely listed as inhibitors. A549 ARE-Fluc cells, cytotoxicity counterscreen. shares compounds with Nrf2 block. hit rate 2% among 1,400;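 note: cells exposed to compounds for 18 to 24 hours; % is set by controls: 0 for no effect and ±100 for the full control effect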
Nrf2 ARE inh: confirmation of Nrf2 inhibitors in A549 ARE reporter cells. shares compounds with Nrf2 block. A549 ARE-firefly luciferase reporter, luminescence. Potency, µM (doses to about 46.1 µM), for the others: at the top dose activity change, negative = inhibition, hits mostly inhibitors. hit rate 74% among 1,400; note: % is set by controls: 0 for no effect and ±100 for the full control effect; nearly all actives have a fitted effect of over 65% in size
* = called active by the depositor; ? = inconclusive; / = no result given. Calls come from the whole dose curve; as a rule, active = well fitted curve in the direction sought with a large enough effect; inconclusive = small, poorly fitted or top-dose-only effect, or another doubt; inactive = no such curve, though single readings can be large; an effect the other way counts as inactive or inconclusive. Potency is the fitted concentration of half-maximal effect.

SMILES	ELG1 repair inh	A549 tox-1	Nrf2 block	Nrf2 ARE act	FLuc counter 3	A549 tox-2	Nrf2 ARE inh
Cc1cc(=O)oc2cc(OC(=O)CCCCCN3C(=O)c4ccccc4C3=O)ccc12	2%	1%	15%	-1%	/	/	/
Cc1nc2c(-c3ccccc3)c(C)[nH]n2c(=O)c1Cc1ccc(Br)cc1	/	?	8.2µM*	-1%	-2%	?	3.3µM*
CC1(C)CC2CC(C)(CN2S(=O)(=O)c2ccc(C(=O)Nc3ccc(Cl)c(S(=O)(=O)N4CCOCC4)c3)cc2)C1 (configuration not stated)	1%	-11%	5.2µM*	1%	-1%	-11%	7.3µM*
Cc1ccccc1CNC(=O)CCS(=O)(=O)c1cc2c3c(c1)CCN3C(=O)CC2	/	20%	?	0%	/	/	/
CC1(C)CC2CC(C)(CN2S(=O)(=O)c2ccc(C(=O)Nc3ccc(S(=O)(=O)N4CCOCC4)cc3)cc2)C1 (configuration not stated)	16%	?	1.5µM*	1%	0%	2%	4.1µM*
Cc1ccc2oc(C(F)(F)C(F)F)cc(=O)c2c1	0%	4%	8%	-2%	/	/	/
C=CC[n+]1c(/C=C2\C=Cc3cc(C)ccc3N2CC)ccc2ccccc21	?	?	4.6µM*	-1%	-27%	15µM*	2.3µM*
CC(=O)c1cn(CCOc2ccccc2C)c2ccccc12	?	1%	4.6µM*	3%	-2%	5%	6.5µM*
CCN(C(=O)COC(=O)c1cc([N+](=O)[O-])ccc1N1CCOCC1)C1CCCCC1	-5%	2%	2%	0%	/	/	/
COc1ccc(S(=O)(=O)NCc2cccnc2)cc1	-4%	-1%	-15%	0%	/	/	/
CC(=O)C1(O)Cc2c(O)c3c(c(O)c2C(OC2CC(N)C(O)C(C)O2)C1)C(=O)c1c(O)cccc1C3=O (configuration not stated)	/	/	/	/	-28%	?	0.46µM*
CCN(Cc1cccc(S(=O)(=O)O)c1)c1ccc(C(=C2C=CC(=[N+](CC)Cc3cccc(S(=O)(=O)O)c3)C=C2)c2ccc(O)cc2S(=O)(=O)O)cc1	/	/	/	/	9.5µM*	?	8.2µM*
O=C(Nc1cc(S(=O)(=O)N2CCCCC2)ccc1Cl)c1ccccc1NS(=O)(=O)c1ccc(F)cc1	4.1µM*	?	3.7µM*	4%	-26%	?	4.6µM*
Cc1c(C(=O)OC2CCCCCC2)[nH]c2c1C(=O)CC(c1ccccc1)C2 (configuration not stated)	/	2%	-6%	-1%	/	/	/
COC(=O)c1[nH]c2ccc(C)cc2c1NC(=O)CN1CCN(c2ccc(F)cc2)CC1	9.2µM*	?	8.9µM*	1%	-14%	-19%	8.2µM*
CCOCCc1nn2c(=O)cc(COC(=O)CNC(=O)c3cccc(C)c3)nc2s1	/	11%	?	6%	/	/	/
COc1ccc(-c2cn(Cc3ccc4ccccc4c3)nn2)cc1	?	1%	6%	2%	/	/	/
Cc1cc(=O)n(CC(=O)N2CCN(c3ccccc3F)CC2)c2c1c(C)nn2C	/	-6%	8.2µM*	1%	1%	-7%	?
Cc1nc(CN(C)C(=O)c2cc(COc3ccc4ncccc4c3)on2)cs1	?	-15%	2.9µM*	0%	-17%	-5%	-42%
O=C(Nc1cccc(Cl)c1)C(Cc1ccccc1)n1cccc1 (configuration not stated)	/	-6%	?	-1%	/	/	/
CCOc1ccccc1C(=O)NCC(=O)N1CCN(Cc2ccc3c(c2)OCO3)CC1	?	-4%	4.6µM*	2%	-1%	-1%	5.2µM*
CN(C)c1ccc(CC(=O)N2CCCC(c3cc(C(=O)Nc4ccc(F)c(Cl)c4)no3)C2)cc1 (configuration not stated)	/	/	/	4%	/	/	/
Cc1nn(Cc2ccc(Cl)cc2)c(C)c1NC(=O)c1cc(-c2ccc3c(c2)OCO3)on1	18µM*	?	4.1µM*	6%	-2%	-10%	9.2µM*
COC(=O)c1cc2oc3ccccc3c2n1CC(=O)Nc1cc(OC)cc(OC)c1	/	-1%	14%	7%	/	/	/
CC(NNC(=S)N1CCN(c2ccccn2)CC1)c1nccc2ccccc12 (configuration not stated)	/	?	5.8µM*	3%	-13%	?	?
SMILES	ELG1 repair inh	A549 tox-1	Nrf2 block	Nrf2 ARE act	FLuc counter 3	A549 tox-2	Nrf2 ARE inh
COc1cccc(S(=O)(=O)NCc2ccc(C(=O)N3CCN(c4ccccc4)CC3)cc2)c1	-18%	2%	?	0%	/	/	/
CC(=O)c1c(C)[nH]c(C(=O)OCc2c(F)cccc2Cl)c1C	7.3µM*	-12%	5.2µM*	0%	-1%	3%	15µM*
Cc1ccc(OC2CCN(C(=O)[C@H]3O[C@@H](n4ccc(=O)[nH]c4=O)[C@H](O)[C@@H]3O)CC2)cc1	/	/	/	0%	/	/	/
CCOc1ccc(-n2c(-c3ccccc3)c[n+]3c2CCCCC3)cc1	?	-18%	2.1µM*	0%	0%	-14%	5.8µM*
COc1ccc(N2CCN(c3ncnc4onc(C)c34)CC2)cc1	/	5%	9.2µM*	-1%	3%	-2%	7.3µM*
CN1OC[C@@H]2CN(Cc3cc(Cl)cc(Cl)c3)[C@H](c3cccc(Br)c3)C[C@@H]21	/	-2%	?	1%	/	/	/
CCN(Cc1ccccc1)S(=O)(=O)c1ccc(C(=O)N2CCN(c3nc4ccccc4s3)CC2)cc1	12µM*	-13%	1.8µM*	0%	-11%	0%	7.3µM*
Cc1ccc(-c2nc3c(c(SCC(=O)N4CCOCC4)n2)Cc2c(CO)cnc(C)c2O3)cc1	?	3%	2%	0%	/	/	/
CN(Cc1ccc(Cl)cc1)C(=O)c1ccc(S(=O)(=O)NCc2ccco2)cc1	-3%	-12%	9.2µM*	0%	0%	0%	7%
Cc1ccc(-n2ncc(C(=O)N3CCC(c4ccccc4)C3)c2C2CCN(C(=O)OC(C)(C)C)CC2)cc1 (configuration not stated)	/	-22%	?	-1%	/	/	/
Cc1ccc(C(=O)Oc2ccccc2N2C(=O)C3CCCCC3C2=O)cc1 (configuration not stated)	13%	8%	1.3µM*	-2%	-2%	0%	3.3µM*
CC(CCCC(C)(C)O)NC(=O)c1cc(COc2ccc3ncccc3c2)on1 (configuration not stated)	2.6µM*	?	5.2µM*	3%	-11%	-4%	6.5µM*
Cn1c(CN2CCCCC2)nc2cc(NC(=O)c3ccccc3)ccc21	?	-5%	8%	0%	/	/	/
Cn1nc(C(C)(C)C)cc1C(=O)NCc1cc(F)cc2c1OCOC2	2.6µM*	-2%	?	0%	-1%	-9%	3.7µM*
Cc1[nH]c2ccc(C(=O)N3CCN(c4cccc(Cl)c4)CC3)cc2c1C	3%	?	?	-1%	/	/	/
